Experimental data from PubChem BioAssay (Tox21).
Records with an inconclusive call do not appear. Activity calls are given as the source filed them. Unless noted, calls come from the whole dose curve; as a rule, active = well fitted curve in the direction sought with a large enough effect in the repeat runs; inconclusive = weak or mixed curves; inactive = no such curve, though single readings can be large; an effect the other way counts as inactive or inconclusive.

What was measured:
[1] = target: Estrogen receptor beta (Homo sapiens) (UniProt Q92731); test: qHTS assay to identify small molecule agonists of the estrogen receptor beta (ER-beta) signaling pathway (AID 1259377; active = well fitted activation curve with a large enough effect in the signal ratio in the repeat runs, not every such curve was filed as active; the % refers to the signal ratio; note: potency is the fitted concentration of half-maximal effect)
Sequence of Estrogen receptor beta (Homo sapiens) (Q92731 whole entry, looked up): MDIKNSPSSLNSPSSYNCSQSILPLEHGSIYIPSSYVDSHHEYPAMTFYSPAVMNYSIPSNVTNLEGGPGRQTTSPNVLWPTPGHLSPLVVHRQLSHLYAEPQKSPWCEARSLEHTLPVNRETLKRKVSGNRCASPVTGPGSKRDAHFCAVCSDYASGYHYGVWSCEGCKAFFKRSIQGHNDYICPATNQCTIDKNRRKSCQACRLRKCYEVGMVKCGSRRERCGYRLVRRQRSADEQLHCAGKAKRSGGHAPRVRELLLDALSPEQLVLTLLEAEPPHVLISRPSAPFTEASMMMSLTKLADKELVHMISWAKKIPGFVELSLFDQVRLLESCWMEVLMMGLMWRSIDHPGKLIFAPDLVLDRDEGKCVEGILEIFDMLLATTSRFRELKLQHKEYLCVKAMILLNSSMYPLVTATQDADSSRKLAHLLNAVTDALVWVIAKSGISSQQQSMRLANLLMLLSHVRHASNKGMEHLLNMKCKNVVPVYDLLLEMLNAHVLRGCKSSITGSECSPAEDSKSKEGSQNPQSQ
Outline: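 ER-beta-UAS-bla HEK293T (GripTite) cells carrying a UAS-driven beta-lactamase reporter, in medium with 2% charcoal-stripped FBS, were exposed to compounds for 16 hr at 37C; LiveBLAzer B/G FRET substrate was then added and fluorescence read after 2 hours at room temperature.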

[2] = qHTS assay to identify small molecule agonists of the androgen receptor (AR) signaling pathway in the presence of an antagonist - cell viability counter screen (AID 1259379); note: nearly all actives have a fitted effect of over 25% in size; note: potency is the fitted concentration of half-maximal effect
Outline: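 Viability counter screen: CellTiter-Fluor fluorescence, measured in the same wells as the luciferase read-out. MDA-kb2 cells, 3,000/well, with nilutamide at 3.0uM final and compounds at 15 concentrations, 16 hr at 37C, 0% CO2.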

[3] = qHTS assay to identify small molecule agonists of the estrogen receptor beta (ER-beta) signaling pathway - cell viability counter screen (AID 1259380); note: nearly all actives have a fitted effect of over 30% in size; note: potency is the fitted concentration of half-maximal effect
Outline: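 Luminescence read-out (CellTiter-Glo, 30 min, room temp) taken in the same wells as the beta-lactamase reporter assay; ER-beta-UAS-bla HEK293T cells exposed to DMSO-dissolved compounds for 16 hr at 37C in 2% charcoal-stripped FBS medium.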

[4] = qHTS assay to identify small molecule antagonists of the estrogen receptor beta (ER-beta) signaling pathway - cell viability counter screen (AID 1259382); note: nearly all actives have a fitted effect of over 55% in size; note: potency is the fitted concentration of half-maximal effect
Outline: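 Luminescent ATP read-out (CellTiter-Glo, 30 min, RT) taken in the same wells as the bla reporter assay. HEK293T ER-beta-UAS-bla cells in 2% charcoal-stripped FBS were exposed to compounds with 1nM E2 for 16 hr at 37C.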

[5] = target: Estrogen receptor (Homo sapiens) (UniProt P03372); test: qHTS assay to identify small molecule agonists of the estrogen receptor alpha (ER-alpha) signaling pathway in the presence of an antagonist (AID 1259383; calls by dose curve; note: nearly all actives have a fitted effect of over 15% in size; note: potency is the fitted concentration of half-maximal effect; for activation: top concentration of the series differs between compounds)
Sequence of Estrogen receptor (Homo sapiens) (P03372 whole entry, looked up): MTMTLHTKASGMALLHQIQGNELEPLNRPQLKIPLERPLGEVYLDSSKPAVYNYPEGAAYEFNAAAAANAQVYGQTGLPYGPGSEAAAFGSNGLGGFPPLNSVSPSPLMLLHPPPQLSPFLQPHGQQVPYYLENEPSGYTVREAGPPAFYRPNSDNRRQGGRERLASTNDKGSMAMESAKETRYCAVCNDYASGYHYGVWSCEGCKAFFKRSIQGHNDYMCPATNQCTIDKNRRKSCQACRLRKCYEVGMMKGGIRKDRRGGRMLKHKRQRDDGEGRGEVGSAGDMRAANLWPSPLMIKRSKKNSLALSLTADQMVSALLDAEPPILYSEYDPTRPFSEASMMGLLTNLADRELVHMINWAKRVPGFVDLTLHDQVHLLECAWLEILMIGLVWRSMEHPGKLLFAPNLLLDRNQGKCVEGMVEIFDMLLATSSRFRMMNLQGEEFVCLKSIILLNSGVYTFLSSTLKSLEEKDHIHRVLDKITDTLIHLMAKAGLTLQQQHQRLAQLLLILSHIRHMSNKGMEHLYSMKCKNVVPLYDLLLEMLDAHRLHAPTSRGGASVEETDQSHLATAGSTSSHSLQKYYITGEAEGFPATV
Outline: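 Luciferase luminescence (ONE-Glo, 30min at room temperature) measured in VM7Luc4E2 cells after 22hr compound exposure at 15 concentrations, with 10.0nM ICI-182,780 final present; cells express endogenous ER-alpha and carry four EREs upstream of luciferase.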

[6] = qHTS assay to identify small molecule agonists or antagonists of the thyroid stimulating hormone receptor (TSHR) signaling pathway - wild type cell line counter screen (AID 1259384; calls by dose curve)
Outline: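 Wild-type Hek293 cells, 800/well, 18 h at 37C, then compound with Ro20-1724 for 30 min RT. cAMP by HTRF (cAMP-d2/anti-cAMP cryptate), 1 h RT, fluorescence read. 15 concentrations, triplicates.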

[7] = target: Thyrotropin receptor (Homo sapiens) (UniProt P16473); test: qHTS assay to identify small molecule antagonists of the thyroid stimulating hormone receptor (TSHR) signaling pathway (AID 1259385; calls by dose curve; note: nearly all actives have a fitted effect of over 20% in size; note: potency is the fitted concentration of half-maximal effect)
Sequence of Thyrotropin receptor (Homo sapiens) (P16473 whole entry, looked up): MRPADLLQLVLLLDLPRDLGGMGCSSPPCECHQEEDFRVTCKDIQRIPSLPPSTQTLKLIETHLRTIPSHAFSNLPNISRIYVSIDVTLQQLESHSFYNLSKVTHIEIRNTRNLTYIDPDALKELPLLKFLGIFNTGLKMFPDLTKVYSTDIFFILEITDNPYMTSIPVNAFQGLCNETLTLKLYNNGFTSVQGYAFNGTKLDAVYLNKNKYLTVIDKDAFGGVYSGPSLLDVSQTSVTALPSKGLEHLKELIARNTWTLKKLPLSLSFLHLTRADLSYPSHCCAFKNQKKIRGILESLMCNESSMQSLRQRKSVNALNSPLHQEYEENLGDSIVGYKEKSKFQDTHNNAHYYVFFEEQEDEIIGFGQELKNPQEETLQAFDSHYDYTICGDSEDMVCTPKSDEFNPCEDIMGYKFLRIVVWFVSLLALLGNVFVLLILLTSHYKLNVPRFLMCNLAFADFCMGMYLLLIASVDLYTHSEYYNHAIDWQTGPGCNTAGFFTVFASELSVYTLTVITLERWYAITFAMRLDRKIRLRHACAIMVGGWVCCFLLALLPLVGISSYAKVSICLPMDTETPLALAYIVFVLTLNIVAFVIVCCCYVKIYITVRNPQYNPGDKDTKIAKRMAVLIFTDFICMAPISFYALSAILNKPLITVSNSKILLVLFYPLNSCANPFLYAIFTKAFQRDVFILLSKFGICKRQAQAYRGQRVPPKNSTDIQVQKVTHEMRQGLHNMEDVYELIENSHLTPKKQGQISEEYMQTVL
Outline: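 TSHR-HEK293 cells (800/well) plated 18 h, then compounds with Ro20-1724 and TSH at 1.5 ng/mL final, 30 min at room temperature. cAMP quantified by HTRF (cAMP-d2/anti-cAMP-cryptate, 1 h); 15 concentrations in triplicate.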

[8] = qHTS assay to identify small molecule agonists of the estrogen receptor alpha (ER-alpha) signaling pathway in the presence of an antagonist - cell viability counter screen (AID 1259386);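 note: cells exposed to compounds for 22 h at 37 °C before the viability read; nearly all actives have a fitted effect of over 30% in size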; note: potency is the fitted concentration of half-maximal effect
Outline: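 Read-out: CellTiter-Fluor fluorescence after 1hr reagent incubation, measured in the same wells as the luciferase readout. VM7Luc4E2 cells were exposed to 15 compound concentrations with 10.0nM ICI-182,780 for 22hr at 37C.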

[9] = target: Estrogen receptor beta (Homo sapiens) (UniProt Q92731); test: qHTS assay to identify small molecule antagonists of the estrogen receptor beta (ER-beta) signaling pathway (AID 1259378; active = well fitted inhibition curve with a large enough effect in the signal ratio in the repeat runs, not every such curve was filed as active; the % refers to the signal ratio; note: potency is the fitted concentration of half-maximal effect)
Outline: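 ER-beta-UAS-bla HEK293T cells in 2% charcoal-stripped FBS medium treated with compound plus 1nM final 17-beta-estradiol for 16 hr at 37C. Beta-lactamase reporter read by FRET substrate fluorescence after 2 hours at room temperature.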

[10] = target: Androgen receptor (Homo sapiens) (UniProt P10275); test: qHTS assay to identify small molecule agonists of the androgen receptor (AR) signaling pathway in the presence of an antagonist (AID 1259381; calls by dose curve; note: nearly all actives have a fitted effect of over 15% in size; note: potency is the fitted concentration of half-maximal effect)
Sequence of Androgen receptor (Homo sapiens) (P10275 whole entry, looked up): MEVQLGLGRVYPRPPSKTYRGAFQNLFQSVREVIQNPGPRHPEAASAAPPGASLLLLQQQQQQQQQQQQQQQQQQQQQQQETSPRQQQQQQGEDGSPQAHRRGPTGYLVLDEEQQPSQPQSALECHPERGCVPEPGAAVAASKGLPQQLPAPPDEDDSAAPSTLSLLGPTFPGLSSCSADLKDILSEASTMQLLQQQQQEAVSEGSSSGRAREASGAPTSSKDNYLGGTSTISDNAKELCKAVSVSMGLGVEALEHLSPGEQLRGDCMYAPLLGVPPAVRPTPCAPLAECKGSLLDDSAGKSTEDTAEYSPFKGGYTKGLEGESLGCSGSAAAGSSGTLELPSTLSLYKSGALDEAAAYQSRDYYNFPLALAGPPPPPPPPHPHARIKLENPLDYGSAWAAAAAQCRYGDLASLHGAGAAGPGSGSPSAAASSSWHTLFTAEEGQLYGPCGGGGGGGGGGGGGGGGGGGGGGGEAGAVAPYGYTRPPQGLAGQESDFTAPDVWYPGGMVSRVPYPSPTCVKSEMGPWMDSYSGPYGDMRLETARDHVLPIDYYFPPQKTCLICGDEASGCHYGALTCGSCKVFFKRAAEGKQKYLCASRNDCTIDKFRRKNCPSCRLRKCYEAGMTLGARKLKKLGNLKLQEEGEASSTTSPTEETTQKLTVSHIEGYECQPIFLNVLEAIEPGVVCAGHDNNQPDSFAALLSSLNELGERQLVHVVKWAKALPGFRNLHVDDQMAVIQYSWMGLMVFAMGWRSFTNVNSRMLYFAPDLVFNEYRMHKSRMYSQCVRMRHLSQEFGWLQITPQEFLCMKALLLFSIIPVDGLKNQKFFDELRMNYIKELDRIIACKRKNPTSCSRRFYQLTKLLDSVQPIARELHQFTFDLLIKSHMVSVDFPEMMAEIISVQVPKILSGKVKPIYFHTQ
Outline: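 Luciferase read-out (ONE-Glo, 30min room temperature) in MDA-kb2 MMTV-reporter cells; agonist mode run in presence of AR antagonist nilutamide, 3.0uM final. Compounds tested as 15-point series, 16hr exposure at 37C, 0% CO2.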

Measured: Potency

O=C(NS(=O)(=O)/C=C/c1ccccc1)c1ccc(F)cc1Cl
inactive: [1] | [2] | [3] | [4] | [5] | [6] | [7] | [8]

CCCCCCCC/C=C\CCCCCCCC(=O)OCCO
inactive: [1] | [2] | [5] | [6] | [7] | [8]

COc1cc(OC)c2ccc(=O)oc2c1
inactive: [9] | [2] | [3] | [10] | [4] | [5] | [6] | [7] | [8]

CCN(Cc1cccc(S(=O)(=O)O)c1)c1ccc(C(=C2C=CC(=[N+](CC)Cc3cccc(S(=O)(=O)O)c3)C=C2)c2ccc(O)cc2S(=O)(=O)[O-])cc1
inactive: [1] | [9] | [5]
active: [2] 16.6 µM | [8] 16.6 µM

CNc1c2c(nn1C)CCCC2
inactive: [9] | [2] | [3] | [4] | [5] | [6] | [7] | [8]

O=C(CCS)OCC(COC(=O)CCS)(COC(=O)CCS)COC(=O)CCS
inactive: [1] | [9] | [4] | [5] | [6] | [7]

CCSC(=O)N(CC)CC
inactive: [1] | [2] | [3] | [4] | [5] | [6] | [7] | [8]

O=C(O)c1cc(Cl)cc(Cl)c1O
inactive: [1] | [2] | [10] | [4] | [6] | [7] | [8]

CC(C)Cc1ccc(CC(=O)O)cc1
inactive: [1] | [2] | [3] | [4] | [8]

O=c1[nH]c2cc(C(F)(F)F)c(N3CCOCC3)cc2n(CP(=O)(O)O)c1=O
inactive: [9] | [2] | [3] | [4] | [5] | [8]

CSSc1ccoc1C
inactive: [1] | [9] | [2] | [4] | [6] | [7] | [8]

O=C(c1ccccc1)c1ccc(O)cc1
active: [1] 12.3 µM | [5] 49.1 µM
inactive: [2] | [3] | [10] | [4] | [6] | [7] | [8]

O=[N+]([O-])C1(Br)COCOC1
inactive: [1] | [9] | [2] | [4] | [6] | [8]

CC/C=C\C/C=C\C/C=C\CCCCCCCC(=O)OCC
inactive: [1] | [2] | [4] | [6] | [7]

CCCCCCCC(=O)OCCCCCC
inactive: [1] | [2] | [3] | [10] | [4] | [6] | [7] | [8]

O[C@@H](CNC[C@H](O)[C@H]1CCc2cc(F)ccc2O1)[C@@H]1CCc2cc(F)ccc2O1
inactive: [1] | [5] | [6] | [7] | [8]
active: [9] 8.41 µM | [3] 11.9 µM | [4] 21.1 µM

CCN(CC)CCOC(=O)C(c1ccccc1)c1ccccc1
inactive: [1] | [9] | [2] | [4] | [6] | [7] | [8]

CCO[Si](C)(CCCOCC1CO1)OCC (stereo unspecified)
inactive: [1] | [2] | [3] | [4] | [6] | [7]

CC(=O)Oc1cccc(O)c1
inactive: [9] | [2] | [3] | [4] | [5] | [6] | [7] | [8]

COC(=O)C1=C(C)NC(C)=C(C(=O)OC(C)(C)CN(C)CCC(c2ccccc2)c2ccccc2)C1c1cccc([N+](=O)[O-])c1 (stereo unspecified)
inactive: [1] | [3] | [10] | [4] | [5] | [6] | [7] | [8]

COC(=O)Nc1nc2ccc(C(=O)C3CC3)cc2[nH]1
inactive: [1] | [9] | [3] | [4] | [5] | [6] | [7] | [8]

O=C(O)CCC(=O)c1ccc(-c2ccccc2)cc1
inactive: [1] | [2] | [3] | [10] | [4] | [6] | [7] | [8]

CCCCCCCC/C=C/C(=O)O
inactive: [1] | [2] | [6] | [7] | [8]

COc1ccc(N)c([N+](=O)[O-])c1
inactive: [1] | [9] | [3] | [4] | [6] | [7]

CCCCCCC(O)CCCCCCCCCCC(=O)OC (stereo unspecified)
inactive: [1] | [9] | [2] | [6] | [7] | [8]

C1CCCCC1
inactive: [9] | [2] | [3] | [4] | [6] | [7]

O=C(O)CCC(=O)OC[C@@H](NC(=O)C(Cl)Cl)[C@H](O)c1ccc([N+](=O)[O-])cc1
inactive: [9] | [2] | [3] | [4]

CC(C(=O)O)c1ccc(C(=O)c2cccs2)cc1 (stereo unspecified)
inactive: [1] | [2] | [3] | [4]

CCCOC(=O)c1c(Cl)c(Cl)c(Cl)c(Cl)c1C(=O)OCCC
inactive: [1] | [9] | [2] | [4] | [8]

CCN(Cc1cccc(S(=O)(=O)O)c1)c1ccc(C(=C2C=CC(=[N+](CC)Cc3cccc(S(=O)(=O)O)c3)C=C2)c2ccccc2S(=O)(=O)[O-])cc1
inactive: [1] | [9] | [5]
active: [2] 17.3 µM | [8] 17.3 µM

CCN(CC)c1cccc(O)c1
inactive: [9] | [2] | [3] | [10] | [4] | [5] | [6] | [8]

CC(C)c1ccc(C(=O)N=C(N)N)cc1S(C)(=O)=O
inactive: [1] | [2] | [3] | [4] | [5] | [6] | [7] | [8]

c1ccc(CCCc2ccncc2)cc1
inactive: [1] | [2] | [3] | [4] | [5] | [6] | [7] | [8]

NC(=O)c1ccccc1[N+](=O)[O-]
inactive: [9] | [2] | [3] | [4] | [6] | [7] | [8]

Nc1ccc(F)cc1
inactive: [2] | [3] | [4] | [5] | [8]

BrC(Br)C(Br)Br
inactive: [2] | [3] | [10] | [4] | [5] | [6] | [7] | [8]

CCCCCCCCCCCSCC(=O)O
active: [3] 27.3 µM | [4] 24.3 µM
inactive: [2] | [5] | [6] | [7]

CN1CCCN(C(c2ccccc2)c2ccc(Cl)cc2)CC1 (stereo unspecified)
inactive: [10] | [5] | [6] | [7]
active: [2] 26.6 µM | [3] 13.3 µM | [4] 13.3 µM

C=CC(=O)NC(C)C
inactive: [2] | [3] | [4] | [5] | [6] | [7] | [8]

COc1cc(NS(=O)(=O)c2ccc(N)cc2)nc(C)n1
inactive: [2] | [3] | [4] | [5] | [6] | [7] | [8]

Nc1cccc2c(N)cccc12
active: [3] 4.86 µM | [10] 54.5 µM | [8] 48.6 µM
inactive: [2]

CC(CCc1ccc(O)cc1)NCCc1ccc(O)c(O)c1 (stereo unspecified)
inactive: [2] | [3] | [4] | [5] | [6] | [7]

O=C(O)CN1C(=O)c2cccc3cccc(c23)C1=O
inactive: [2] | [3] | [4] | [6] | [7]

C=Cc1ccc(OC(C)=O)cc1
inactive: [2] | [3] | [10] | [4] | [5] | [6] | [7] | [8]

CC(C)N(C)C
inactive: [2] | [3] | [4] | [6] | [7]

CC[C@H]1OC(=O)[C@H](C)[C@@H](O[C@H]2C[C@@](C)(OC)[C@@H](O)[C@H](C)O2)[C@H](C)[C@@H](O[C@@H]2O[C@H](C)C[C@H](N(C)C)[C@H]2O)[C@](C)(O)C[C@@H](C)/C(=N\OCOCCOC)[C@H](C)[C@@H](O)[C@]1(C)O
inactive: [2] | [3] | [4] | [5] | [6] | [7]
active: [8] 7.19 µM

COC(=O)c1sccc1S(N)(=O)=O
inactive: [2] | [3] | [4] | [5] | [6] | [7] | [8]

CC1C(C)(C)C2=C(C(=O)CCC2)C1(C)C (stereo unspecified)
inactive: [2] | [3] | [4] | [5] | [6] | [7]

CN(C)CC/C=C1\c2ccccc2Sc2ccc(Cl)cc21
active: [2] 29.8 µM | [3] 23.7 µM | [4] 18.8 µM | [7] 26.6 µM
inactive: [10] | [5] | [6] | [8]

CCCCCCCCCCCCCCCC(=O)OCC
inactive: [2] | [3] | [4] | [5] | [6] | [7] | [8]
